In article PMC7862700, “An all-to-all approach to the identification of sequence-specific readers for epigenetic DNA modifications on cytosine” one finds binding signal data, which are given here for seven sequences.

What all share (experiment): DAPPL (digital affinity profiling via proximity ligation, sequencing); 10 mM Tris-HCl pH 7.5, 50 mM NaCl, 1 mM DTT, 4% glycerol, room temperature, 30 min; GST-TFs on glutathione beads, 16-mer random dsDNA library, 0.1% formaldehyde crosslink after washing; high values mean tight binding
What all share (conditions): protein: recombinant; tags: N-terminal GST; dsDNA, one strand shown

One experiment addresses T1, FLI1 (Homo sapiens, UniProt Q01543 1-452).
T1 sequence: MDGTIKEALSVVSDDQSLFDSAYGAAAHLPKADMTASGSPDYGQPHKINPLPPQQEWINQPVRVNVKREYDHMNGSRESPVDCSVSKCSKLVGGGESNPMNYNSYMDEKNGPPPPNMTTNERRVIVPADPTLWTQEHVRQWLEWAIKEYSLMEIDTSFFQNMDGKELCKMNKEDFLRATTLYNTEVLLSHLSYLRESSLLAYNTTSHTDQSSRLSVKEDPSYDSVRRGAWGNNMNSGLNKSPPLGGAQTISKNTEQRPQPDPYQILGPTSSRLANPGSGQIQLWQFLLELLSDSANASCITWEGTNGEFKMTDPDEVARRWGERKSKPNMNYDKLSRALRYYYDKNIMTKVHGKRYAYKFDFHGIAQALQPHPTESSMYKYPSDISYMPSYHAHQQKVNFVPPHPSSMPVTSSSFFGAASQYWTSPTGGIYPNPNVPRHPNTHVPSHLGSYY
The essentials: (§1)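 Binding signal is given per hexamer as its read frequency for a factor divided by its frequency in the tag-only sample. GST-fused human transcription factors were expressed in yeast, captured on glutathione beads, barcoded with DNA and pooled with that sample, then incubated with 200 nmole of a 16-mer random double-stranded DNA library in Tris/NaCl/DTT/glycerol buffer for 30 min at room temperature. The pools were then washed, crosslinked, proximity-ligated, amplified by PCR and sequenced on an Illumina NextSeq500.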

The next experiment addresses T2, ELK1 (Homo sapiens, UniProt P19419 1-428).
T2 sequence: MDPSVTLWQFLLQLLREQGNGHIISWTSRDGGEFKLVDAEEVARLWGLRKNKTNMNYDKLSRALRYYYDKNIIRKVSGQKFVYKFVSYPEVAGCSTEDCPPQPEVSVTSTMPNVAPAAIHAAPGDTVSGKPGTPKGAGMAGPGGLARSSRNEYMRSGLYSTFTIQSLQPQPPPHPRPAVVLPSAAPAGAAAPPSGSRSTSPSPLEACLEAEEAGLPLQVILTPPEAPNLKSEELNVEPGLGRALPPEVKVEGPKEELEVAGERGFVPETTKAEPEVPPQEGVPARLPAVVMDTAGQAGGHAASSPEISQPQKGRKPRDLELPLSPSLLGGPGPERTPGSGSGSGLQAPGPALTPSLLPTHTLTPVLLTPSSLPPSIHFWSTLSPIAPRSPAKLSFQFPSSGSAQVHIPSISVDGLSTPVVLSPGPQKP
The essentials: as §1

For the next experiment, the target named is T3, GABPA (Homo sapiens, UniProt Q06546 1-454).
T3 sequence: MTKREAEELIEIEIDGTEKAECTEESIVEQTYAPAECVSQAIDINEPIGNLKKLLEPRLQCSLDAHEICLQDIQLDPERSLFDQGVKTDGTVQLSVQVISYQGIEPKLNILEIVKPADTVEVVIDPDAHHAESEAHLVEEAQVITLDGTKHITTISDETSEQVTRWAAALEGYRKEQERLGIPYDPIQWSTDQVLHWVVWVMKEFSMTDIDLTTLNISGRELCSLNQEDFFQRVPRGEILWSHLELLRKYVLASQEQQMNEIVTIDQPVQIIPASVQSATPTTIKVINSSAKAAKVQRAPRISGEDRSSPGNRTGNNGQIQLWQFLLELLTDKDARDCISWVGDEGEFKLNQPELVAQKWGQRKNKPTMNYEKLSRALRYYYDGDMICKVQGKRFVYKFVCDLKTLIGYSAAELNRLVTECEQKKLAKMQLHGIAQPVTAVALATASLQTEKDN
The method, boiled down: as §1

In the next experiment the target is T4, ERG (Homo sapiens, UniProt P11308 1-479).
T4 sequence: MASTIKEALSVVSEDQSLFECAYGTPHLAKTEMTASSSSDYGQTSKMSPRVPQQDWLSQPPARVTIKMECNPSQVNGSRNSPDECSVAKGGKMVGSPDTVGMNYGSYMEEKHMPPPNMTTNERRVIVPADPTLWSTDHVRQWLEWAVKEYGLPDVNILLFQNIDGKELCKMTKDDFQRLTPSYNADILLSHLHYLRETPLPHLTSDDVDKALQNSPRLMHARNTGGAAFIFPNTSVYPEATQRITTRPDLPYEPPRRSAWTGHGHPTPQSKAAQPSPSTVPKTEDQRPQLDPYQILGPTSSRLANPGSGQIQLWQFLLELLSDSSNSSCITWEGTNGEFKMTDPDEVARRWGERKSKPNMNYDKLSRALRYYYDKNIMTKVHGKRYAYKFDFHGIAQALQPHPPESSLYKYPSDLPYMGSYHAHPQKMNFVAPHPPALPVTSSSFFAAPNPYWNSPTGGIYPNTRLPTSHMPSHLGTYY
The essentials:
as §1

In the next experiment the target is ELF1 (Homo sapiens, UniProt P32519 1-619). The method, boiled down:
as §1

Another experiment concerns the target T5, EHF (Homo sapiens, UniProt Q9NZC4 1-300).
T5 sequence: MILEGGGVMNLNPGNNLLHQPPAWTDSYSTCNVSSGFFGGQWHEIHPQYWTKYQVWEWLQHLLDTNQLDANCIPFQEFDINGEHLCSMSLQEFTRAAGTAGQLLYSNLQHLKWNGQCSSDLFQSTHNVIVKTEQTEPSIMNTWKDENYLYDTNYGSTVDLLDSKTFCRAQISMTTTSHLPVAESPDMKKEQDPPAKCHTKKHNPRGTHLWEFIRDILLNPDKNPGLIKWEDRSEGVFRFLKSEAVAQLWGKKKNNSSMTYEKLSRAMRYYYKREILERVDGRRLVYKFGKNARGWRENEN
The method, boiled down: as §1

Another experiment deals with SPI1 (Homo sapiens, UniProt P17947 1-270). The method, boiled down:
as §1

Another experiment addresses SPIB (Homo sapiens, UniProt Q01892 1-262). The essentials: as §1
For the next experiment, the target named is T6, ELK3 (Homo sapiens, UniProt P41970 1-407).
T6 sequence: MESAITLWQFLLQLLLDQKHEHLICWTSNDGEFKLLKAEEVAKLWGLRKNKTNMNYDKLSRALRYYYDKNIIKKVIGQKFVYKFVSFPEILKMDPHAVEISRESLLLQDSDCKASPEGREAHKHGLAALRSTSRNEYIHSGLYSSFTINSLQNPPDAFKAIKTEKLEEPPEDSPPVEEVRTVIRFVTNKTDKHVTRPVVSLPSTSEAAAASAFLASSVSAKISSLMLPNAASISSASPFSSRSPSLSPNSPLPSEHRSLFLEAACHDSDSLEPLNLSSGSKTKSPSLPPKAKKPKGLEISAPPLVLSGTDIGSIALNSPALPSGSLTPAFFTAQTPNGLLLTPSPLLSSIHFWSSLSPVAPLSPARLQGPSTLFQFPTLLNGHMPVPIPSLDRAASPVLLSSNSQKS
The essentials:
as §1

Chain of SPIB (Q01892 whole entry): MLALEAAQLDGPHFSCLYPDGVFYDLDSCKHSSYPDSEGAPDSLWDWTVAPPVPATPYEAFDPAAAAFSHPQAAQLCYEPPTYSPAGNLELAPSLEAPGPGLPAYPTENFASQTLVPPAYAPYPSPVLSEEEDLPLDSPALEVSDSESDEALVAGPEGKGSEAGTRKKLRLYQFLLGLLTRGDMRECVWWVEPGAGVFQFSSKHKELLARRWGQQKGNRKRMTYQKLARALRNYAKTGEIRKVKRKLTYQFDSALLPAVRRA
Chain of ELF1 (P32519 whole entry): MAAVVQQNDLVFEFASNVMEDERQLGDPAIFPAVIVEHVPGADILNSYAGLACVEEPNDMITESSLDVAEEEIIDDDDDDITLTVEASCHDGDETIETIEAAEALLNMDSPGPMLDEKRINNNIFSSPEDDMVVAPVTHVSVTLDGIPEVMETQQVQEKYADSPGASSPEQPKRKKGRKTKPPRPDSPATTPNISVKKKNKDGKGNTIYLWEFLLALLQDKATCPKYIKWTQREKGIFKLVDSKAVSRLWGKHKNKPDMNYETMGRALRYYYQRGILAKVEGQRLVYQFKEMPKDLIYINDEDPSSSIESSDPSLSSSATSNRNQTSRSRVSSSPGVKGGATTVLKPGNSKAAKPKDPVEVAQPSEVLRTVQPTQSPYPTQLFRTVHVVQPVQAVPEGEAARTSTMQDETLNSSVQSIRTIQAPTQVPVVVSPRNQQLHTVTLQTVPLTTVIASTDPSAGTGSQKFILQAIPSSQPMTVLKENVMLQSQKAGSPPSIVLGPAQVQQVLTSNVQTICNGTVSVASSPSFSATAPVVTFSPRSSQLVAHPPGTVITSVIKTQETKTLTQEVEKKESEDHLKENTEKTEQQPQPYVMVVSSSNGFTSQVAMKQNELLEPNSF

As for AACTGC, the binding signal in the experiment with FLI1 was 1.34 fold enrichment (6-mer frequency, TF over GST control); with ELK1, 1.47 fold enrichment (6-mer frequency, TF over GST control); in the experiment with GABPA it was 1.32 fold enrichment (6-mer frequency, TF over GST control); in the experiment with ERG it was 1.32 fold enrichment (6-mer frequency, TF over GST control); with ELF1, 1.42 fold enrichment (6-mer frequency, TF over GST control); in the experiment with EHF, 1.33 fold enrichment (6-mer frequency, TF over GST control). Besides, the binding signal with SPI1 is 1.45 fold enrichment (6-mer frequency, TF over GST control); with SPIB it was 1.41 fold enrichment (6-mer frequency, TF over GST control); with ELK3, 1.25 fold enrichment (6-mer frequency, TF over GST control).

For the sequence TCGCTA, the binding signal with FLI1 was 1.17 fold enrichment (6-mer frequency, TF over GST control); with ELK1 it was 1.09 fold enrichment (6-mer frequency, TF over GST control); with GABPA it was 1.24 fold enrichment (6-mer frequency, TF over GST control); with ERG, 1.07 fold enrichment (6-mer frequency, TF over GST control); with ELF1 it was 1.11 fold enrichment (6-mer frequency, TF over GST control); with EHF it was 1.02 fold enrichment (6-mer frequency, TF over GST control). The binding signal was 1.04 fold enrichment (6-mer frequency, TF over GST control) with SPI1; 1.05 fold enrichment (6-mer frequency, TF over GST control) with SPIB; 1.23 fold enrichment (6-mer frequency, TF over GST control) with ELK3.

Consider TCATTC, for which the binding signal with FLI1 was 1.27 fold enrichment (6-mer frequency, TF over GST control); with ELK1, 1.22 fold enrichment (6-mer frequency, TF over GST control); with GABPA, 1.26 fold enrichment (6-mer frequency, TF over GST control); with ERG, 1.27 fold enrichment (6-mer frequency, TF over GST control); with ELF1, 1.28 fold enrichment (6-mer frequency, TF over GST control); with EHF it was 1.17 fold enrichment (6-mer frequency, TF over GST control). The binding signal with SPI1 is 1.24 fold enrichment (6-mer frequency, TF over GST control); in the experiment with SPIB, 1.19 fold enrichment (6-mer frequency, TF over GST control); with ELK3 it was 1.28 fold enrichment (6-mer frequency, TF over GST control).

Turning to TAATTC, the binding signal was 1.5 fold enrichment (6-mer frequency, TF over GST control) in the experiment with FLI1; 1.36 fold enrichment (6-mer frequency, TF over GST control) with ELK1; 1.48 fold enrichment (6-mer frequency, TF over GST control) with GABPA; 1.48 fold enrichment (6-mer frequency, TF over GST control) with ERG; 1.48 fold enrichment (6-mer frequency, TF over GST control) with ELF1; 1.37 fold enrichment (6-mer frequency, TF over GST control) with EHF. In addition, the binding signal with SPI1 was 1.33 fold enrichment (6-mer frequency, TF over GST control); with SPIB it was 1.51 fold enrichment (6-mer frequency, TF over GST control); with ELK3, 1.58 fold enrichment (6-mer frequency, TF over GST control).

On to CTTCTT, for which the binding signal with FLI1 is 1.44 fold enrichment (6-mer frequency, TF over GST control); in the experiment with ELK1 it was 1.58 fold enrichment (6-mer frequency, TF over GST control); with GABPA, 1.5 fold enrichment (6-mer frequency, TF over GST control); in the experiment with ERG, 1.63 fold enrichment (6-mer frequency, TF over GST control); with ELF1, 1.65 fold enrichment (6-mer frequency, TF over GST control); with EHF, 1.53 fold enrichment (6-mer frequency, TF over GST control). Moreover, the binding signal is 1.61 fold enrichment (6-mer frequency, TF over GST control) with SPI1; 1.44 fold enrichment (6-mer frequency, TF over GST control) with SPIB; 1.61 fold enrichment (6-mer frequency, TF over GST control) with ELK3.

As to TTCAAG, the binding signal in the experiment with FLI1 was 1.22 fold enrichment (6-mer frequency, TF over GST control); in the experiment with ELK1, 1.22 fold enrichment (6-mer frequency, TF over GST control); with GABPA, 1.25 fold enrichment (6-mer frequency, TF over GST control); with ERG it was 1.24 fold enrichment (6-mer frequency, TF over GST control); with ELF1 it was 1.28 fold enrichment (6-mer frequency, TF over GST control); with EHF, 1.3 fold enrichment (6-mer frequency, TF over GST control). The binding signal in the experiment with SPI1 is 1.2 fold enrichment (6-mer frequency, TF over GST control); with SPIB, 1.29 fold enrichment (6-mer frequency, TF over GST control); in the experiment with ELK3 it was 1.22 fold enrichment (6-mer frequency, TF over GST control).

Turning to TTCTGA, the binding signal was 1.37 fold enrichment (6-mer frequency, TF over GST control) with FLI1; 1.39 fold enrichment (6-mer frequency, TF over GST control) with ELK1; 1.27 fold enrichment (6-mer frequency, TF over GST control) with GABPA; 1.31 fold enrichment (6-mer frequency, TF over GST control) in the experiment with ERG; 1.27 fold enrichment (6-mer frequency, TF over GST control) with ELF1; 1.32 fold enrichment (6-mer frequency, TF over GST control) in the experiment with EHF. Besides, the binding signal in the experiment with SPI1 was 1.21 fold enrichment (6-mer frequency, TF over GST control); with SPIB, 1.32 fold enrichment (6-mer frequency, TF over GST control); in the experiment with ELK3 it was 1.38 fold enrichment (6-mer frequency, TF over GST control).
